Columns and labels:
[1] = molecular target: Serine/threonine-protein kinase 24 (Homo sapiens) (UniProt Q9Y6E0); conditions: at 1 µM
[2] = molecular target: Serine/threonine-protein kinase 24 (Homo sapiens) (UniProt Q9Y6E0); conditions: at 10 µM
[3] = molecular target: T1, Tyrosine-protein kinase Mer (Homo sapiens) (UniProt Q12866); conditions: at 1 µM
T1 sequence (whole entry): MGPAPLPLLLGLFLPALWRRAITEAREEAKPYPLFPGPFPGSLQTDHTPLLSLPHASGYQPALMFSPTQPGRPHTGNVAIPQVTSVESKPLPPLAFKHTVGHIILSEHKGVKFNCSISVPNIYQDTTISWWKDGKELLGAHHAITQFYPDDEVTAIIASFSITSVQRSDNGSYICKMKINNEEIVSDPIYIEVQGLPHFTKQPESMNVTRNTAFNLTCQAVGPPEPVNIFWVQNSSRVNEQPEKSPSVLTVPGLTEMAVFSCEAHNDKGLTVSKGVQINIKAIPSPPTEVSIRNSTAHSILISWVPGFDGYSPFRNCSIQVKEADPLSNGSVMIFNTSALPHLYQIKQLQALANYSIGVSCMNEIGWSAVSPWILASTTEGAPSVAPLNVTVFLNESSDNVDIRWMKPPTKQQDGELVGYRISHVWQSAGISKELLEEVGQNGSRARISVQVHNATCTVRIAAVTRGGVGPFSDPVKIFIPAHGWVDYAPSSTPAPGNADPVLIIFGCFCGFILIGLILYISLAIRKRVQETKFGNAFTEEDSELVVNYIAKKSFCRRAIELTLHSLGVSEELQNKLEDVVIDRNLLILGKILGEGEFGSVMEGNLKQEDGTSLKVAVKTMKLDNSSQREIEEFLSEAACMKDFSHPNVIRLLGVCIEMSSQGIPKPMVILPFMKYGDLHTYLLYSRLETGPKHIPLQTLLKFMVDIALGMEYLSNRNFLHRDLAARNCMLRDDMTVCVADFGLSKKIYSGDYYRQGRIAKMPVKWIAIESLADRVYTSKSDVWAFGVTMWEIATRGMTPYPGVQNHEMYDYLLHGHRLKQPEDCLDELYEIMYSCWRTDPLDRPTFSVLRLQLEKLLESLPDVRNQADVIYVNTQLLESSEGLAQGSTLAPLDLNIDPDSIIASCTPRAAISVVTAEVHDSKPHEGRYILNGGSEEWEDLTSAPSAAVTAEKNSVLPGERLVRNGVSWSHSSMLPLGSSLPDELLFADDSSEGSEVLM

[4] = molecular target: T1, Tyrosine-protein kinase Mer (Homo sapiens); conditions: at 10 µM
[5] = molecular target: Hepatocyte growth factor receptor (Homo sapiens) (UniProt P08581); conditions: at 1 µM
[6] = molecular target: Hepatocyte growth factor receptor (Homo sapiens) (UniProt P08581); conditions: at 10 µM
[7] = molecular target: MAP kinase-interacting serine/threonine-protein kinase 2 (Homo sapiens) (UniProt Q9HBH9); conditions: at 1 µM
[8] = molecular target: MAP kinase-interacting serine/threonine-protein kinase 2 (Homo sapiens) (UniProt Q9HBH9); conditions: at 10 µM
[9] = molecular target: T2, Muscle, skeletal receptor tyrosine-protein kinase (Homo sapiens) (UniProt O15146); conditions: at 1 µM
T2 sequence (whole entry): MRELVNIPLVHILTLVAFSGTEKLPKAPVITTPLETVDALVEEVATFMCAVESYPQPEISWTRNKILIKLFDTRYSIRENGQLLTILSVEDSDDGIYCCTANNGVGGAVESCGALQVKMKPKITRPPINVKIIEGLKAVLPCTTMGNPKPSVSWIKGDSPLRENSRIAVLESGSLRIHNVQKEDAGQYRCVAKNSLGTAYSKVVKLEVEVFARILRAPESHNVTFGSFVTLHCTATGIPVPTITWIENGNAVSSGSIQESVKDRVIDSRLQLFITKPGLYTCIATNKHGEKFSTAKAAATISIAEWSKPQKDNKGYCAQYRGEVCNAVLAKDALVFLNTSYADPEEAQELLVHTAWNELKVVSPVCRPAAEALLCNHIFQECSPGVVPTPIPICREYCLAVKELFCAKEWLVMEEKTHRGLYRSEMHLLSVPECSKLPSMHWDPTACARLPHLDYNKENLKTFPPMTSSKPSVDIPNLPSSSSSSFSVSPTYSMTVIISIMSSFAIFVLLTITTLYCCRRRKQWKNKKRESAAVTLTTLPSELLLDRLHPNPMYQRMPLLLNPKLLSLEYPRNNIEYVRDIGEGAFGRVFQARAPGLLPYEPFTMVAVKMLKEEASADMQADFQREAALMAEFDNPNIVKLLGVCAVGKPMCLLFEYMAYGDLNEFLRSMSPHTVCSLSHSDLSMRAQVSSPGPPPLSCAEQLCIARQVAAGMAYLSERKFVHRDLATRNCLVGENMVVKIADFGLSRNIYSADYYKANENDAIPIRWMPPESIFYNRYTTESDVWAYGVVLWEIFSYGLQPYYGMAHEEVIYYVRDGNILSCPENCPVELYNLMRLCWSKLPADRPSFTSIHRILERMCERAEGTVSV

[10] = molecular target: T2, Muscle, skeletal receptor tyrosine-protein kinase (Homo sapiens); conditions: at 10 µM
[11] = molecular target: T3, Serine/threonine-protein kinase Nek2 (Homo sapiens) (UniProt P51955); conditions: at 1 µM
T3 sequence (whole entry): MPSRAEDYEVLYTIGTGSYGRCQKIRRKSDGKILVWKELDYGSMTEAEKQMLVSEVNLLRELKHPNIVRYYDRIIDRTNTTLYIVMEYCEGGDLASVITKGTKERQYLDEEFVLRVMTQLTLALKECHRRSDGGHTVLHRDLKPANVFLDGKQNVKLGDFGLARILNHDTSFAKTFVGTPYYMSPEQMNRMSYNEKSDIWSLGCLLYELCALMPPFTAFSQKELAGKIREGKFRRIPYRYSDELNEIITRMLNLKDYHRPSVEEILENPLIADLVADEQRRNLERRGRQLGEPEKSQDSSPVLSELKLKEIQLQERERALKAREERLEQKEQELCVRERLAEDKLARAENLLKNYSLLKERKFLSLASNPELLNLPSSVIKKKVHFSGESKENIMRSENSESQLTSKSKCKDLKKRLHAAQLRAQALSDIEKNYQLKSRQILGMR

[12] = molecular target: T3, Serine/threonine-protein kinase Nek2 (Homo sapiens); conditions: at 10 µM
[13] = molecular target: Serine/threonine-protein kinase tousled-like 2 (Homo sapiens) (UniProt Q86UE8); conditions: at 1 µM
[14] = molecular target: Serine/threonine-protein kinase tousled-like 2 (Homo sapiens) (UniProt Q86UE8); conditions: at 10 µM
[15] = molecular target: T4, Serine/threonine-protein kinase 3 (Homo sapiens) (UniProt Q13188); conditions: at 1 µM
T4 sequence (whole entry): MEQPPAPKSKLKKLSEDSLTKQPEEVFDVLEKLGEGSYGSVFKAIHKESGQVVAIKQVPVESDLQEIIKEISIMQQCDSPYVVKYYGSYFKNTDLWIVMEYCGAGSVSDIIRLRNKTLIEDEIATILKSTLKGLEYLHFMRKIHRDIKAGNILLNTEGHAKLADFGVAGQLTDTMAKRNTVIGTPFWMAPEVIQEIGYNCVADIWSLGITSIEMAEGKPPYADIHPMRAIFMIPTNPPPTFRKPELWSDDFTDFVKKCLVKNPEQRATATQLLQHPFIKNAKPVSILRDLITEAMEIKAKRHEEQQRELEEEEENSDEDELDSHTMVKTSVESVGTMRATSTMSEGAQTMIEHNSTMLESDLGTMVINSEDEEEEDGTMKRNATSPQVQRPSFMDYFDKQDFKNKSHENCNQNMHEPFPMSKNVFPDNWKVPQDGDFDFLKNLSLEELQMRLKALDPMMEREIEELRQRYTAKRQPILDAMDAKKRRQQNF

[16] = molecular target: T4, Serine/threonine-protein kinase 3 (Homo sapiens); conditions: at 10 µM
[17] = molecular target: T5, Serine/threonine-protein kinase Nek11 (Homo sapiens) (UniProt Q8NG66); conditions: at 1 µM
T5 sequence (whole entry): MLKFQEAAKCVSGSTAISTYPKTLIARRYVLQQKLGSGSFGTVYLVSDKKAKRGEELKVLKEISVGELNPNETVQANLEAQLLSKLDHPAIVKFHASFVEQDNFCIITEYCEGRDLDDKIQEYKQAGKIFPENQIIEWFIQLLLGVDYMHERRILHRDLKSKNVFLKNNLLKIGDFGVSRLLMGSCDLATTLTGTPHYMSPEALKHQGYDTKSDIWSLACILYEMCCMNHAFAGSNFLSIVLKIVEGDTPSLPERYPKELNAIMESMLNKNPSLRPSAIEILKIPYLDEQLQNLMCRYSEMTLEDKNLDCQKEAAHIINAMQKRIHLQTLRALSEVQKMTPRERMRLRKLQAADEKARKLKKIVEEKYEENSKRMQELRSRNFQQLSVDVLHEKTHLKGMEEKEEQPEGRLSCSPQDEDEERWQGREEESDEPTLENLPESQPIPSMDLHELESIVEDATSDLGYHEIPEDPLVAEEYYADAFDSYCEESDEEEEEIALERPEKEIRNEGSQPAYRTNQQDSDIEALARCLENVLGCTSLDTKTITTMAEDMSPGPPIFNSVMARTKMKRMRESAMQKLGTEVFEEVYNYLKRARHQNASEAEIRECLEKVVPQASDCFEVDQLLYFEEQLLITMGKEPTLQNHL

[18] = molecular target: T5, Serine/threonine-protein kinase Nek11 (Homo sapiens); conditions: at 10 µM
[19] = molecular target: T6, Serine/threonine-protein kinase Nek3 (Homo sapiens) (UniProt P51956); conditions: at 1 µM
T6 sequence (whole entry): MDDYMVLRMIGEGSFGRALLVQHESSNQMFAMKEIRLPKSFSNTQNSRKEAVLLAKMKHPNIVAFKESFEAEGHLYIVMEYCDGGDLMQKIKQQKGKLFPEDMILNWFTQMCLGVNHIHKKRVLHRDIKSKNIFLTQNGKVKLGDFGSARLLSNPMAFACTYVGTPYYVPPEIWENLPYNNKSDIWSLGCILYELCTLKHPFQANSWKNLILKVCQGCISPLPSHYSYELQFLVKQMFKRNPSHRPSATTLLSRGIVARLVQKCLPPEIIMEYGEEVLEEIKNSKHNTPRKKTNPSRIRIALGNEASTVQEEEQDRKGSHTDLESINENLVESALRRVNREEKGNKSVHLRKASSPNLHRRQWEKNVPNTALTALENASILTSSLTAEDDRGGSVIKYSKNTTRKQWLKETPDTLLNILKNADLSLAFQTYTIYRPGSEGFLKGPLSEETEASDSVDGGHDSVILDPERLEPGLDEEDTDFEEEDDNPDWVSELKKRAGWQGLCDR

[20] = molecular target: T6, Serine/threonine-protein kinase Nek3 (Homo sapiens); conditions: at 10 µM

Hepatocyte growth factor receptor (Homo sapiens), sequence (P08581 whole entry): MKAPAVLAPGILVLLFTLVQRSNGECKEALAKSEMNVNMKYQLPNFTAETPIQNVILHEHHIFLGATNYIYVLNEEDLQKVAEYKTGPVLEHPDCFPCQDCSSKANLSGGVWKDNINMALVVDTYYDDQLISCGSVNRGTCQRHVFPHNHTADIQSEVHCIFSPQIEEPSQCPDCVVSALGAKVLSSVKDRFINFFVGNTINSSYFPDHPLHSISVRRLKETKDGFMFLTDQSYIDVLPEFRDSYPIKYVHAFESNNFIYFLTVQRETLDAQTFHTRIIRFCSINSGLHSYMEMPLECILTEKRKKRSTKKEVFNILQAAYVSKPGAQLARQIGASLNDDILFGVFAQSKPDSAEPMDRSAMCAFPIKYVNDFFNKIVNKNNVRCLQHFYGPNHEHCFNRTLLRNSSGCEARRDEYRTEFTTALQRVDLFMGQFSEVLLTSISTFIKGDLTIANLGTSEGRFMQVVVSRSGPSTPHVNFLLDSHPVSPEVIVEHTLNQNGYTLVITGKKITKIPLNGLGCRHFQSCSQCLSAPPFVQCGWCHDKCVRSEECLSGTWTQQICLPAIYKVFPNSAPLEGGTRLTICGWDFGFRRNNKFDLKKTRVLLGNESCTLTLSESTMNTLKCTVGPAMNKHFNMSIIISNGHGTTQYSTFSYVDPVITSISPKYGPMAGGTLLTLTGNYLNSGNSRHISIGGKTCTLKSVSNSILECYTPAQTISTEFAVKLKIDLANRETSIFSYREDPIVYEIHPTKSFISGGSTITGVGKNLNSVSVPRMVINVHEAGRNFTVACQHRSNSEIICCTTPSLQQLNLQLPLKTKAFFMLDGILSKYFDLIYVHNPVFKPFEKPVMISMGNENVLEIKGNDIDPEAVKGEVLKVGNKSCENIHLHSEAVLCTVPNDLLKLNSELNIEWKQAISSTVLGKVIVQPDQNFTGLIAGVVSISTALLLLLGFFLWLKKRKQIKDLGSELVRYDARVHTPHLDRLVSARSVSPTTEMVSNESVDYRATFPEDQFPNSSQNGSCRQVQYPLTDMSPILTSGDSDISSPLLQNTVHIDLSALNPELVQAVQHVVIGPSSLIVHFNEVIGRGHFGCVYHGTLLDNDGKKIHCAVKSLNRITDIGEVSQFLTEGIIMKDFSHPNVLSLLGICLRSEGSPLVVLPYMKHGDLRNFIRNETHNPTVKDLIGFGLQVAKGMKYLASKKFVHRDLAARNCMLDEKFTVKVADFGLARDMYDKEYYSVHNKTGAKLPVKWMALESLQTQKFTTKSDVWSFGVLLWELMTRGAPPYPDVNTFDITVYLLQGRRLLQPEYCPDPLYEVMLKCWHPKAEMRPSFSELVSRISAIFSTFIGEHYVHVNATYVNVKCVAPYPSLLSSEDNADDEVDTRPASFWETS
Serine/threonine-protein kinase 24 (Homo sapiens), sequence (Q9Y6E0 whole entry, looked up): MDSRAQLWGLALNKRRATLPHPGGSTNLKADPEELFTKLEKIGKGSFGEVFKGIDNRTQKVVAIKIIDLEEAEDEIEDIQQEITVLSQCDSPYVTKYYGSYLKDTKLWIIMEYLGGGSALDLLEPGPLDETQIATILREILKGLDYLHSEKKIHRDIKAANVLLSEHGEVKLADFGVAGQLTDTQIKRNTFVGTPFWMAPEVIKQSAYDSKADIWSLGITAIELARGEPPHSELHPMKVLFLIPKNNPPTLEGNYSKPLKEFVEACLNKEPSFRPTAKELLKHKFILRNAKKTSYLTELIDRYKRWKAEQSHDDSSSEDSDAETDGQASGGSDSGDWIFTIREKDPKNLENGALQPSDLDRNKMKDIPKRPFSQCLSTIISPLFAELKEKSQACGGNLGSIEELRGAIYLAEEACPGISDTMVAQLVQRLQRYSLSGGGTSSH
Serine/threonine-protein kinase tousled-like 2 (Homo sapiens), sequence (Q86UE8 whole entry, looked up): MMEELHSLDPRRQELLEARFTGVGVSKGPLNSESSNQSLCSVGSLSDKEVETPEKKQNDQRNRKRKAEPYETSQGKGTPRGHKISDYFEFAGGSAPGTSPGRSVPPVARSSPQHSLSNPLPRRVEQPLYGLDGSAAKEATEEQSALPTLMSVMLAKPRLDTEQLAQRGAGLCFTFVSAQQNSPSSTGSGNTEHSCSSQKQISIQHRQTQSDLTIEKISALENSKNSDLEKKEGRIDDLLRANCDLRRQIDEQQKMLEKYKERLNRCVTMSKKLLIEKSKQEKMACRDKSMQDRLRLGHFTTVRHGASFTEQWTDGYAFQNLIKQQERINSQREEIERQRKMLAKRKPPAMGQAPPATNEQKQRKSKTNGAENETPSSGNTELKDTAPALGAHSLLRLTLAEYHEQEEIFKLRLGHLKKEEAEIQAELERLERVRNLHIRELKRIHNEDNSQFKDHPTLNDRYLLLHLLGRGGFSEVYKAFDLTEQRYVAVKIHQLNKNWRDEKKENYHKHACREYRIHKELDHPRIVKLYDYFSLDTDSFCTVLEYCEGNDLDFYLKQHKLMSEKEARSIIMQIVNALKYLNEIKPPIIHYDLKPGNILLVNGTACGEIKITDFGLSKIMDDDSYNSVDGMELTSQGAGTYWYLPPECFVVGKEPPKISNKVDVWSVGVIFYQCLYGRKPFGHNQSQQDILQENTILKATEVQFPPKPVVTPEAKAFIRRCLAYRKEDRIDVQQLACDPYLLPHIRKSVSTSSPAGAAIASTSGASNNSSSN
MAP kinase-interacting serine/threonine-protein kinase 2 (Homo sapiens), sequence (Q9HBH9 whole entry, looked up): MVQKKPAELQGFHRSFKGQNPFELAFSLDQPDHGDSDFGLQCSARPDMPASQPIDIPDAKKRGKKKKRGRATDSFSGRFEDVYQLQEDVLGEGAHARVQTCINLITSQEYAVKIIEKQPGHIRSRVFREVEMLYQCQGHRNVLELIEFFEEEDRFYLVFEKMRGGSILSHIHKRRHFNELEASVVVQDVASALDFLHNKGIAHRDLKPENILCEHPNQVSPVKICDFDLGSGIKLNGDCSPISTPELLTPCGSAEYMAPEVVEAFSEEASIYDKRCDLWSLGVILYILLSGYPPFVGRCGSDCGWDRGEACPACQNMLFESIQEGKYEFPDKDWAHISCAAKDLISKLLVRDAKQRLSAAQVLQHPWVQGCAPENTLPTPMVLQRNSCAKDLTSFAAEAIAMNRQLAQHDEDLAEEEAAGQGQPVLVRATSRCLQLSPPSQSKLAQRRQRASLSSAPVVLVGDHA

Structure (SMILES)	residual activity [1] [%]	residual activity [2] [%]	residual activity [3] [%]	residual activity [4] [%]	residual activity [5] [%]	residual activity [6] [%]	residual activity [7] [%]	residual activity [8] [%]	residual activity [9] [%]	residual activity [10] [%]	residual activity [11] [%]	residual activity [12] [%]	residual activity [13] [%]	residual activity [14] [%]	residual activity [15] [%]	residual activity [16] [%]	residual activity [17] [%]	residual activity [18] [%]	residual activity [19] [%]	residual activity [20] [%]
c1ccc(-c2n[nH]c3c2oc2ccccc23)cc1	66	67	95	70	87	70	80	24	14	0	91	99	98	86						
CC[n+]1c(/C=C/N(C)c2ccccc2)n(-c2ccccc2)c2ccc(-c3nc4ccccc4s3)cc21	78	79	113	48	97	74	104	63	114	58	83	123	109	80	109	71	71	99	116	92
O=C1Nc2ccc(Br)cc2/C1=C\c1cc2c([nH]1)CCCC2		77	68	45	104	144	108	102	61	50		101	107		46	61			102	97
O=C1NC(=O)c2cc(Nc3ccc(F)cc3)c(Nc3ccc(F)cc3)cc21	68	54	105	93	89	59	106	86	34	3	77	94	101	85	100	68	70	93	109	81
Cc1ccc(S(=O)(=O)/C=C/C#N)cc1	86	88	101	108	96	123	98	101	85	96	97	90	87	89	99	95	72	81	90	98
CC(C)n1cnc2c(NCc3ccccc3)nc(NCCCO)nc21	77	69	98	82	101	79	90	80	82	86	96	82	96	89	111	99	57	72	85	99
c1ccc2c(-c3ccncc3)c[nH]c2c1	61	69	100	73		68	35	9	88	82	78	88	103	85	103	81	89	67		
CN(C)CCCn1cc(C2=C(c3c[nH]c4ccccc34)C(=O)NC2=O)c2ccccc21	27	7	60	11		58			134	74		105	21	2	73	17	72	59		90

From ChEMBL document CHEMBL2218924, “A broad activity screen in support of a chemogenomic map for kinase signalling research and drug discovery” (Biochem J, 2013)
